Assay results from PubChem BioAssay.
Active and inactive are the calls of the source. Unless noted, no rule for the calls is given here.

Key:
[1] = anti-His antibody binders, primary screen, artefact control for SMM control protein annotation, biochemical, small-molecule microarray, 635 nm fluorescence (AID 1128); settings: anti-His Alexa647 antibody binding, higher = more signal;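 also: score merges feature fluorescence with signal-to-noise for each printed compound spot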
[2] = system: Human papillomavirus type 1a E7 protein (residues 1-88); test: HPV1a E7 small-molecule binders, primary screen, biochemical, small-molecule microarray, residues 1-88, 635 nm (AID 1129); settings: small-molecule microarray binding, fluorescence 635 nm; higher = more signal
[3] = target: Focal adhesion kinase 1 (Homo sapiens) (UniProt Q05397); test: small-molecule microarray binders of FAK, primary screen, biochemical, 635/667 nm fluorescence, BSA, DTT (AID 1130); settings: PTK2 binding, 635 nm fluorescence, higher = more signal;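 also: composite of spot emission at 667 nm and signal to noise over triplicate slides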
Sequence of Focal adhesion kinase 1 (Homo sapiens) (Q05397 whole entry, looked up): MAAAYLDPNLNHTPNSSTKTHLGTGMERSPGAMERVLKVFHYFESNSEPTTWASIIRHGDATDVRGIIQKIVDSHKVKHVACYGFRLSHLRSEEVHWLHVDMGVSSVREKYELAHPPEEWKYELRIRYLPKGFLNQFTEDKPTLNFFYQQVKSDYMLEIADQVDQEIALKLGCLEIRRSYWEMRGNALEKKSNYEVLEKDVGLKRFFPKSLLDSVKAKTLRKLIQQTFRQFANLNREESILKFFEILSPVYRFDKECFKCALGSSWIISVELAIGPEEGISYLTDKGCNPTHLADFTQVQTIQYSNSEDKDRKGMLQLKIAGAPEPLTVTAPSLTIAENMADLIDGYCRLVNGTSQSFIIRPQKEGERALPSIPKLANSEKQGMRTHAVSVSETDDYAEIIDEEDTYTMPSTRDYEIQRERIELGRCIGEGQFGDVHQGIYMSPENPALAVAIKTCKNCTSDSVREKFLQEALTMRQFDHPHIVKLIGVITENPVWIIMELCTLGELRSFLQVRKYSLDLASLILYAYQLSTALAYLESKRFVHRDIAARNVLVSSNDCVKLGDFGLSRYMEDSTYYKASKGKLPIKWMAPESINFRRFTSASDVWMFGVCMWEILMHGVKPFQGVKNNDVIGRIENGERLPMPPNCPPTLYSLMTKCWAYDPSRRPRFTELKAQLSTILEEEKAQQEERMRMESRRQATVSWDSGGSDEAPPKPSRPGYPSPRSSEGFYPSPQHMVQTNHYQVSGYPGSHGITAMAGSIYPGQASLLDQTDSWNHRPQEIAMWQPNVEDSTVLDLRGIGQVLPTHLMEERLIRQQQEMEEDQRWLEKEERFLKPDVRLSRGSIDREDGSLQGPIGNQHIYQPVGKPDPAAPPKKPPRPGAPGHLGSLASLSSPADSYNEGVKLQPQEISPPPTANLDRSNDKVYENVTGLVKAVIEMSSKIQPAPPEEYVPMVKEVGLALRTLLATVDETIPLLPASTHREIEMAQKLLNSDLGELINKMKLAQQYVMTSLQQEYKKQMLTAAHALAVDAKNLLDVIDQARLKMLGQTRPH

[4] = system: Fibrinogen (Alexa647-labelled); test: fibrinogen binders on compound microarrays, profiling panel, artefact control for SMM control-protein annotation, biochemical, small-molecule microarray, 635/667 nm fluorescence (AID 1131); settings: fibrinogen-A647 binding fluorescence, higher = more signal;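 also: z-score merges 667 nm fluorescence with per-spot signal-to-noise over triplicate slides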
[5] = target: Follistatin (Homo sapiens) (UniProt P19883); test: follistatin binders on small-molecule microarrays, primary screen, biochemical, small-molecule microarray, 635/667 nm fluorescence (AID 1132); settings: FST binding, 635 nm fluorescence, higher = more signal
Sequence of Follistatin (Homo sapiens) (P19883 whole entry, looked up): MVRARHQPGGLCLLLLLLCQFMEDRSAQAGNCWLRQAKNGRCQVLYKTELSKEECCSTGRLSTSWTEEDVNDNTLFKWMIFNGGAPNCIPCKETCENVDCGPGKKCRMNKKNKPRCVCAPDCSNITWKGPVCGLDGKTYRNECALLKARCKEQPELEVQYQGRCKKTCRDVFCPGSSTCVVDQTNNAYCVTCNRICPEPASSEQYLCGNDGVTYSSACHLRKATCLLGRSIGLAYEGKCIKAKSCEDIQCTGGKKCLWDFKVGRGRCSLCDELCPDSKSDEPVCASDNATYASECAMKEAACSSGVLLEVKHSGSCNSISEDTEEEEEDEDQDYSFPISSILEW

[6] = target: Fibroblast growth factor 2 (Homo sapiens) (UniProt P09038); test: FGF2 binders on small-molecule microarrays, primary screen, biochemical, small-molecule microarray, 635/667 nm fluorescence (AID 1133); settings: small-molecule microarray binding, FGF2, fluorescence 635/667; higher = more signal
Sequence of Fibroblast growth factor 2 (Homo sapiens) (P09038 whole entry, looked up): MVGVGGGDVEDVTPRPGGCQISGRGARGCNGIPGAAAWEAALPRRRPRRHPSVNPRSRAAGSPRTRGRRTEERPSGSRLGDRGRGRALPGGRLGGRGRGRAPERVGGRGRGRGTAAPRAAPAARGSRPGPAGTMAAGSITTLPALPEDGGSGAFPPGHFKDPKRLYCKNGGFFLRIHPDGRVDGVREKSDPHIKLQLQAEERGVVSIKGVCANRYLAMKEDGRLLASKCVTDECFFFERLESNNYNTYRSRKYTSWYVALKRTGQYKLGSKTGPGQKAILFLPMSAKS

[7] = mitochondrial membrane potential change in A549 cells, profiling panel, cell-based, JC-1 fluorescence, basal, 24 h, 100 nL (AID 1138); settings: higher = more signal;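 also: A549 lung adenocarcinoma cells under basal conditions with no added stimulus; test concentration not given here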
Lefty1 = Lefty1 binders on small-molecule microarrays, primary screen, biochemical, small-molecule microarray, 635/667 nm fluorescence (AID 1139); settings: small-molecule microarray binding, fluorescence 635/667; higher = more signal
[8] = system: wheat germ agglutinin (Triticum aestivum), Alexa647-labelled; test: wheat germ agglutinin binders on compound microarrays, profiling panel, artefact control for SMM control-protein annotation, biochemical, small-molecule microarray, 635/667 nm fluorescence (AID 1140); settings: WGA-A647 binding, 635 nm fluorescence, higher = more signal;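 also: score merges 667 nm feature emission with signal to noise over triplicate slides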
[9] = target: Luciferin 4-monooxygenase (Photinus pyralis) (UniProt P08659); test: firefly luciferase enzyme inhibitors, primary screen, biochemical, luminescence, purified enzyme, 2006 set (AID 1141); settings: SteadyGlo luminescence, 30 min, higher = more signal, called active from +8 up or from −8 down;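 also: cell-free assay with purified firefly luciferase at 100 ng per well in PBS; test concentration not given here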
Sequence of Luciferin 4-monooxygenase (Photinus pyralis) (P08659 whole entry, looked up): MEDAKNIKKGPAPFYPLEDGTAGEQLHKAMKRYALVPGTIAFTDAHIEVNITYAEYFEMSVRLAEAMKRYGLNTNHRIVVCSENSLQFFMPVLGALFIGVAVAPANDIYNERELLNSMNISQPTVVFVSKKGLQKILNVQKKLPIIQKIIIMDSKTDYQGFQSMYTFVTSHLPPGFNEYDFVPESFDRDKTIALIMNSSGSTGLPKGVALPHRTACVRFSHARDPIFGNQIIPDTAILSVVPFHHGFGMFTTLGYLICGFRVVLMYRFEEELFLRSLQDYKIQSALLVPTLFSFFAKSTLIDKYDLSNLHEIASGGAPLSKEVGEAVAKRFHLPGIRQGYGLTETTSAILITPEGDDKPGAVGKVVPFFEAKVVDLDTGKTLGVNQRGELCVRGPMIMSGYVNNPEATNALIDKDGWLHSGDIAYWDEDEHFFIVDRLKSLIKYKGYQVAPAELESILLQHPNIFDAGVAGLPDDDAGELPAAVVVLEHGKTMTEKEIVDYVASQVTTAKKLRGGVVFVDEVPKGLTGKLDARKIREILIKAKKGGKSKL

[10] = system: Wnt5a (protein binding on small-molecule microarray); test: Wnt5a binders on small-molecule microarray, primary screen, biophysical, 635/667 nm fluorescence (AID 1142); settings: 635 nm fluorescence, higher = more signal;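 also: fluorescence read at 667 nm with signal to noise per printed feature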
[11] = cell viability in Huh7 cells, primary screen, cytotoxicity control for HCV replication inhibitor project, CellTiter-Glo luminescence, basal, 48 h (AID 1143); settings: Huh7 HCV replicon, higher = more signal, called active from +8 up or from −8 down;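 also: Huh7 hepatoma cells carrying a hepatitis C replication reporter with no stimulus; test concentration not given here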
[12] = P. aeruginosa biofilm formation inhibitors, primary screen, PAO1 strain, BacTiter-Glo luminescence, LB-PBS (AID 1144); settings: 12 h, higher = more signal
[13] = CREB reporter modulators without forskolin, primary screen, cell-based, PC12, CRE-LacZ reporter, unstimulated (AID 1145); settings: no forskolin, luminescence, 4.5 h, higher = more signal, called active from +8 up or from −8 down
[14] = CREB reporter modulators under forskolin, primary screen, cell-based, PC12, CRE-LacZ reporter, forskolin-stimulated (AID 1146); settings: luminescence, 4.5 h, higher = more signal, called active from +8 up or from −8 down;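 also: PC12 cells with 6xCRE LacZ reporter stimulated by forskolin 10 µM; beta-galactosidase reporter signal reflecting CREB driven transcription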
[15] = target: Streptavidin (Streptomyces avidinii) (UniProt P22629); test: streptavidin binders on small-molecule microarray, primary screen, artefact control for SMM compound annotation, biophysical, 635/667 nm fluorescence (AID 1147); settings: streptavidin binding, higher = more signal;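 also: signal reflects streptavidin binding to arrayed compounds as a control protein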
Sequence of Streptavidin (Streptomyces avidinii) (P22629 whole entry, looked up): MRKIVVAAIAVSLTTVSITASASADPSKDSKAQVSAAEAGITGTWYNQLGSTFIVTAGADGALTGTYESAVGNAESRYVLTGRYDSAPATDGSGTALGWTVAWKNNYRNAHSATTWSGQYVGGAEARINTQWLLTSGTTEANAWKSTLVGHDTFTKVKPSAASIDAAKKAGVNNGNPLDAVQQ

[16] = small-molecule binders of probe aInhba, primary screen, biochemical, small-molecule microarray, 635/667 nm fluorescence (AID 1148); settings: higher = more signal;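 also: score merges 667nm spot fluorescence with signal-to-noise for antibody binding to printed compounds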
Torsin-1A (Homo sapiens) [17] = target: Torsin-1A (Homo sapiens) (UniProt O14656); test: torsin A binders from cell lysate, primary screen, small-molecule microarray, wild-type, 635/667 nm (AID 1149); settings: COS7 hTOR1A-WT lysate, 635 nm fluorescence, higher = more signal
Sequence of Torsin-1A (Homo sapiens) (O14656 whole entry, looked up): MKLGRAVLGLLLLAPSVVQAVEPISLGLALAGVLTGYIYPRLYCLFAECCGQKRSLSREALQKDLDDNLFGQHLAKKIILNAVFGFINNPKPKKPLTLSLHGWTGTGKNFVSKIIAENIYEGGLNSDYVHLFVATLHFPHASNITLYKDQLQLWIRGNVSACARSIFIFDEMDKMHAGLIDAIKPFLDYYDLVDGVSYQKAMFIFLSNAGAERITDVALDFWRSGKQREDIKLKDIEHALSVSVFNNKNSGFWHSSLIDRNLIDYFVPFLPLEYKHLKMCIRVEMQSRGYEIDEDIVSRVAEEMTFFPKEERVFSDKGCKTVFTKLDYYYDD

Torsin-1A (Homo sapiens) [18] = target: Torsin-1A (Homo sapiens) (UniProt O14656); test: small-molecule binders of mutant TOR1A in lysate, primary screen, cell lysate, small-molecule microarray, COS7 lysate, 635/667 nm fluorescence (AID 1150); settings: COS7 hTOR1A mutant lysate, 635 nm fluorescence, higher = more signal;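 also: score pools 667 nm emission and signal to noise measuring lysate protein binding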
[19] = system: Sonic hedgehog protein (Shh); test: small-molecule binders of Shh protein, primary screen, biochemical, small-molecule microarray, 635/667 nm fluorescence (AID 1151); settings: small-molecule microarray binding, 635 nm fluorescence; higher = more signal;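 also: Shh protein binding to compounds spotted on small-molecule microarray slides; score combines spot fluorescence intensity with signal-to-noise across triplicate slides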

Structure (SMILES)	composite z-score [1]	composite z-score [2]	composite z-score [3]	composite z-score [4]	composite z-score [5]	composite z-score [6]	z-score [7]	composite z-score (Lefty1)	composite z-score [8]	z-score [9]	composite z-score [10]	z-score [11]	z-score [12]	z-score [13]	z-score [14]	composite z-score [15]	composite z-score [16]	composite z-score (Torsin-1A (Homo sapiens) [17])	composite z-score (Torsin-1A (Homo sapiens) [18])	composite z-score [19]
CN(C)c1ccc(C(O)C2C=CC3C(=O)N(c4ccccc4)C(=O)C3N2Nc2ccc([N+](=O)[O-])cc2)cc1 (stereo not given)	1.35	1.19	-0.165	0.979	1.01	-0.181	-0.621	0.149	0.623	-0.421 (inactive)	0.0074	-0.619 (inactive)	0.108 (inactive)	0.49 (inactive)	-0.464 (inactive)	0.769	-0.0736	0.603	0.377	-0.13
COc1ccc([Si](C)(C)[C@@H]2[C@@H](CC(=O)N(CCO)Cc3ccccc3)O[C@]3(C(=O)N(Cc4cccc(N5C(=O)c6cccc7cccc5c67)c4)c4ccccc43)[C@H]2C)cc1	0.63	-0.46	0.994	0.725	1.1	1.72	-0.538	0.972	0.369	0.187 (inactive)	-0.164	-5.84 (inactive)	-1.02 (inactive)	-0.999 (inactive)	-0.823 (inactive)	-0.24	-0.0762	-0.0207	0.502	0.982
CCCNC(=O)[C@@H]1c2ccccc2C(=O)N(C(C)C)[C@H]1c1ccc(CO)cc1	3	-0.645	-0.19	-0.29	-0.577	-0.517	1.39	-0.371	-0.03	0.407 (inactive)	-0.122	-0.0095 (inactive)	-0.521 (inactive)	-0.412 (inactive)	0.211 (inactive)	-0.0547	0.0658	-0.215	0.0984	-0.121
COc1cc2c(cc1O)C(C)N(Cc1ccc([N+](=O)[O-])o1)CC2 (stereo not given)	1.63	1.1	0.243	0.824	0.542	0.18	0.275	0.18	0.918	-0.0107 (inactive)	0.322	0.143 (inactive)	-0.158 (inactive)	-0.258 (inactive)	1.6 (inactive)	0.97	0.303	0.682	0.897	0.0196
COc1ccc(CCN2C(=O)[C@@]3(Cc4ccccc42)c2ccccc2C(=O)N(Cc2ccccc2OC)[C@H]3c2ccc(CO)cc2)cc1	-0.983	-1.04	-0.149	-1.45	-1.19	-0.832	0.132	-1.55	-0.176	-0.377 (inactive)	-0.166	-4.54 (inactive)	0.0431 (inactive)	0.649 (inactive)	-0.341 (inactive)	-0.491	-0.126	-0.194	-0.933	-0.384
